{
  "source": "PubChem BioAssay (NCI)",
  "note": "About 83,000 compounds went through this panel and 20% of them were active in at least one assay; those are over-represented in the sample as a whole.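 Growth was measured after 48 h exposure to one concentration of compound in 96-well plates. Values under 10 count as active.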 Values without a mark were called inactive. The source made the active and inactive calls.",
  "data": [
    {"test_system": "HL-60(TB) leukemia", "experiment": "NCI-60 one-dose screen, 48 h (100 = growth as untreated, 0 = no growth, -100 = all killed)", "details": "10 µM unless noted", "values": [
      {"smiles": "CCOC(=O)c1ccc(NC(C)=O)o1", "growth": "80.6%"},
      {"smiles": "Nc1cc(F)ccc1[N+](=O)[O-]", "growth": "115%"},
      {"smiles": "c1ccc(-c2n(Cc3ccc4ccccc4c3)cc[n+]2Cc2ccc3ccccc3c2)cc1", "growth": "-47.6% (active)"},
      {"smiles": "CN(c1ncccc1CNc1nc(Nc2ccc3c(c2)CC(=O)N3)ncc1C(F)(F)F)S(C)(=O)=O", "growth": "-40% (active)"},
      {"smiles": "C[C@]12CCc3nc(Nc4cccc(O)c4)sc3C1=CC[C@@H]1[C@@H]2CC[C@]2(C)/C(=N\\NC(N)=S)CC[C@@H]12", "growth": "10.9%"},
      {"smiles": "C=C(C)[C@@H]1CC[C@]2(C(=O)Nc3ccccn3)CC[C@]3(C)[C@H](CC[C@@H]4[C@@]5(C)CCCNC(C)(C)[C@@H]5CC[C@]43C)[C@@H]12", "growth": "-38.1% (active)"},
      {"smiles": "C#CCNC(=O)[C@]1(C)CCC[C@@]2(C)[C@H]1CC=C1C=C(C(C)C)CC[C@@H]12", "growth": "131%"},
      {"smiles": "CC1CN(C2CCCCC2)C(=S)N(c2ccccc2)C1=O", "note": "(stereo not given)", "growth": "85%"},
      {"smiles": "O=C(Nc1ccncc1)C(=O)c1cn(S(=O)(=O)c2cccc(F)c2)c2ccccc12", "growth": "-9.88% (active)"},
      {"smiles": "CCCCn1c(-c2ccc(-c3nc(-c4ccc(Cl)cc4)no3)cc2)nc(-c2ccccc2)c1-c1ccccc1", "growth": "61.4%"},
      {"smiles": "Cc1cc(NCCCCNc2ccnc3cc(Cl)ccc23)nc(Nc2ccc(C(=O)N3CCCC3)cc2)n1", "growth": "14.7%"},
      {"smiles": "CC1=CCC(OC(=O)C(C)(O)CCC(O)(C(=O)OC2(C)C=CC(O)(C(C)C)CC2)C(C)C)(C(C)C)CC1", "note": "(stereo not given)", "growth": "110%"},
      {"smiles": "Cc1cc(C(=O)c2ccccc2)cc(C)c1O", "growth": "31.3%"},
      {"smiles": "COc1ccc(N=C2NN=C(c3c[nH]c4ccccc34)CS2)cc1OC", "growth": "47%"},
      {"smiles": "O=C1OCc2cccc3cccc1c23", "growth": "84.9%"},
      {"smiles": "CCOP(=O)(OCC)/C(C#N)=C/c1c(C)[nH]c2ccccc12", "growth": "96.6%"},
      {"smiles": "O=C(CCCCCCCCC(=O)N/N=C\\c1ccccc1O)N/N=C\\c1ccccc1O", "growth": "14.8%"},
      {"smiles": "O=C(O)c1ccccc1C(=O)Nc1ccc(Cl)cc1", "growth": "55%"},
      {"smiles": "CCN(CC)c1ccc(/C=C2\\Oc3ccc(O)c(I)c3C2=O)cc1", "growth": "18.5%"},
      {"smiles": "O=S(=O)(NCCNc1nccc(-c2c(-c3ccc(F)c(O)c3)nc3occn23)n1)c1ccccc1", "growth": "63.6%"},
      {"smiles": "CO[C@H]1CC[C@@]2(C)C(=CC[C@H]3[C@@H]4C[C@H](O)C[C@@]4(C)CC[C@@H]32)C1", "growth": "22.6%"},
      {"smiles": "CC(=O)c1ccc(NC(=O)CSc2nnc(-c3cc(-c4ccc(C)cc4)nc4ccccc34)o2)cc1", "growth": "80.6%"},
      {"smiles": "COc1ccc(Cn2c(SC)nc(=O)n(Cc3ccc(Cl)cc3)c2=O)cc1", "growth": "94.2%"},
      {"smiles": "O=S(=O)(/N=c1/n(-c2ccccc2)nc2n1CCN2C1=NCCN1)c1ccc(-c2ccccc2)cc1", "growth": "136%"},
      {"smiles": "Nc1ncnc2c1ccn2-c1cccc(NC(=O)c2ccc(N3CCOCC3)c(C(F)(F)F)c2)c1", "growth": "54.1%"},
      {"smiles": "c1ccc2nc(N/N=C3\\CCCCC3C3CCCCC3)ccc2c1", "note": "(stereo not given)", "growth": "-19.7% (active)"},
      {"smiles": "Nc1c(C(=O)Nc2ccncc2)sc2nc3c(cc12)CCCCCCCC3", "growth": "-54.9% (active)"},
      {"smiles": "O=C(Nc1ccc(Oc2ccc(NC(=O)Nc3ccccc3Cl)cc2)cc1)Nc1ccccc1Cl", "growth": "51.7%"},
      {"smiles": "COc1ccc(NC(=O)c2cccc(C3CCc4c(cc(OC)c(OC)c4OC)O3)c2)cc1", "note": "(stereo not given)", "growth": "-8.38% (active)"},
      {"smiles": "S=c1[nH]nc(Cc2ccccc2)c(=S)[nH]1", "growth": "98.5%"},
      {"smiles": "COc1cc(O)c2c(=O)c3c(CC=C(C)C)cc(OC)c(O)c3oc2c1", "growth": "-15.9% (active)"},
      {"smiles": "O=C(Oc1cccc2ccccc12)Oc1cccc2ccccc12", "growth": "88.4%"},
      {"smiles": "Cc1ccc(Nc2ccc(O)c3c2C(=O)c2c(O)ccc(Nc4ccc(C)cc4)c2C3=O)cc1", "growth": "108%"},
      {"smiles": "CCSc1nc2scc(C)c2c(=O)[nH]1", "growth": "99.8%"},
      {"smiles": "CC(=O)OC[C@]12CC[C@@H](c3cn(Cc4ccc(Cn5cc([C@@H]6CC[C@]7(COC(C)=O)CC[C@]8(C)[C@H](CC[C@@H]9[C@@]%10(C)CC[C@H](OC(C)=O)C(C)(C)[C@@H]%10CC[C@]98C)[C@@H]67)nn5)cc4)nn3)[C@@H]1[C@H]1CC[C@@H]3[C@@]4(C)CC[C@H](OC(C)=O)C(C)(C)[C@@H]4CC[C@@]3(C)[C@]1(C)CC2", "growth": "90.5%"},
      {"smiles": "CCN(CC)CCC(=O)Nc1cccc2c1C(=O)c1c(c(O)c3ccccc3c1O)C2=O", "growth": "27.8%"},
      {"smiles": "CC(C)(C)c1cn2cccc(C(=O)N3CCN(CC(=O)Nc4ccc(Cl)cc4C(=O)c4ccccc4Cl)CC3)c2n1", "growth": "-32.4% (active)"},
      {"smiles": "COc1ccc(Cl)cc1Nc1nc(C(F)(F)F)ccc1C(=O)N/N=C/c1c(Cl)cccc1Cl", "growth": "48.4%"},
      {"smiles": "COc1ccc(C2C3=C(COC3=O)N(CCO)c3cc4c(cc32)OCCO4)cc1OC", "note": "(stereo not given)", "growth": "6.34% (active)"},
      {"smiles": "COc1ccc(C2CC(=O)c3c(O)c(OC)c(OC)c(OC)c3O2)cc1O", "note": "(stereo not given)", "growth": "-4.32% (active)"}
    ]}
  ]
}
